Laboratory results reported in article PMC11995724, “Antibiotic target discovery by integrated phenotypic and activity-based profiling of electrophilic fragments” (Cell chemical biology, 2025).
Hit rate of the full screen: of about 3,200 compounds, about 75 (2%) showed an effect of 50% or more. This excerpt belongs to a sample that is enriched for strong results.

System: T1, S. aureus MSSA476
T1 construct: MSSA476
Set-up: species or system S. aureus MSSA476 (TSB) or V. cholerae SAD30 (LB); 384-well bacterial growth screen at 25 uM, OD600 relative to DMSO control
Conditions: 25 µM; inhibitor

SMILES	% of control remaining [%]
CCn1c(-c2ccccc2)c(C(=O)CCl)c2ccccc21 [10-E12, 2-chloro-1-(1-ethyl-2-phenyl-1H-indol-3-yl)ethan-1-one]	-0.3125
CC(Cl)C(=O)c1ccc(Cl)cc1 (stereo not shown) [10-O04, 2-chloro-1-(4-chlorophenyl)propan-1-one]	129.063
C=CC(=O)Nc1ccc(C(=O)N2CCC3(CC2)OCCCO3)cc1 [2-D16, N-(4-{1,5-dioxa-9-azaspiro[5.5]undecane-9-carbonyl}phenyl)prop-2-enamide]	123.586
N#Cc1ccc(NC(=O)CCl)cc1Cl [4-N03, 2-chloro-N-(3-chloro-4-cyanophenyl)acetamide]	74.7022
